Bioassay records from PubChem.
Bim-Bcl-2: inhibitors of Bim-Bcl-2 binding, primary screen, biochemical, multiplexed, human Bcl-2 family. hit rate 0.06% among 190,000. Bead-based flow cytometry, Bim peptide-Bcl-2 binding. inhibition, % at 10 µM; in the data active = inhibition above about 40%;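 note: 0% = no compound wells with probe peptide and 100% = reference peptide inhibitor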
Target sequence (P10415 whole entry, looked up): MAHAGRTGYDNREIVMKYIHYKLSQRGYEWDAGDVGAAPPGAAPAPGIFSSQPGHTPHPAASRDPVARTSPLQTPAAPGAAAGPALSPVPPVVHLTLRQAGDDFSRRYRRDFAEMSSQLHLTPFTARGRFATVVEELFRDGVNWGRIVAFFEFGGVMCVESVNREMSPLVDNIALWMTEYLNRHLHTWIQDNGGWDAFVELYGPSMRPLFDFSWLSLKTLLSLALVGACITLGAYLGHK
Wee1 degr inh: Wee1 degradation inhibitors, primary screen, cell-based, HeLa, Wee1K328M-luciferase, luminescence | HeLa Luc-Wee1K328M stability; 100% = proteasome inhibitor MG132 effect | Wee1-like protein kinase (Homo sapiens), P30291 | reporter increase, % at 5 µM | hit rate 1.2% among 220,000;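 active = activation above the mean of all tested compounds plus 3 SD, set per screening run, cut at about 8.8% in these data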;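 note: cells exposed to compound for 20 h before luminescence read; 0% = DMSO alone and 100% = MG132 at 30 µM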
Bcl-XL Bim block: inhibitors of Bim-Bcl-XL binding, primary screen, biochemical, multiplexed, bead flow cytometry, human Bcl-XL; hit rate 0.04% among 190,000; inhibition, % at 10 µM; Bim peptide-Bcl-XL binding, fluorescence
Bim-Bcl-B: inhibitors of Bim-Bcl-B binding, primary screen, biochemical, multiplexed, human Bcl-2 family; Bcl-2-like protein 10 (Homo sapiens), Q9HD36; bead-based flow cytometry, Bim peptide-Bcl-B binding; AID 951, 2007; hit rate 0.073% among 190,000; inhibition, % at 10 µM;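 note: 0% = tracer peptide without compound and 100% = reference inhibitor peptide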
Target sequence (Q9HD36 whole entry, looked up): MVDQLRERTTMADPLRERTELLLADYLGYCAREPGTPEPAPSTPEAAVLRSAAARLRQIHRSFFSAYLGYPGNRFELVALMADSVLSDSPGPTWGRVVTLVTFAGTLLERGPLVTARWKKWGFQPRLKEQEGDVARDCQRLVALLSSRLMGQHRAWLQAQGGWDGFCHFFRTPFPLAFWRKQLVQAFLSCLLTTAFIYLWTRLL
Bim-Bfl-1: inhibitors of Bim binding to Bfl-1, primary screen, biochemical, multiplexed, bead-based flow cytometry | Bim-Bfl-1 binding inhibition | Bcl-2-related protein A1 (Homo sapiens), Q16548 | AID 1008, 2008 | inhibition, % at 10 µM | hit rate 0.12% among 190,000;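 note: 0% = wells without compound plus tracer and 100% = blocker peptide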
Bim-Bcl-W: inhibitors of Bim binding to Bcl-W, primary screen, biochemical, multiplexed, bead-based flow cytometry | Bim peptide-Bcl-W binding | hit rate 0.02% among 190,000 | inhibition, % at 10 µM;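 note: 0% = bound tracer without compound and 100% = peptide blocker; higher means less fluorescent Bim peptide bound to Bcl-W beads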
Target sequence (Q92843 whole entry, looked up): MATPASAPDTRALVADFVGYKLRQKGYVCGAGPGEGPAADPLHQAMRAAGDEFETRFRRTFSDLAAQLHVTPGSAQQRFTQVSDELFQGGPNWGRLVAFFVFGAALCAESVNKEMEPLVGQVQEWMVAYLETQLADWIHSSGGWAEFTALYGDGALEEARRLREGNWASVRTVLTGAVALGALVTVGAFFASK
The depositor's hits bear a star. A selection: hits, their analogues and other compounds. The true share with any hit is near 1.4%. Cut-off read from the data, not from the text of the source, unless noted: active = inhibition above about 40%.

How did O=C(CSc1cccs1)Nc1ccc(Cl)cc1 do in these assays?
Wee1 degr inh: 10*

Results for CCn1cc(C2=NC(c3ccccc3)CO2)c2ccccc21 (stereo not drawn) ?
Bim-Bcl-2: 0; Wee1 degr inh: 39*; Bcl-XL Bim block: -5; Bim-Bcl-B: -5; Bim-Bfl-1: -1; Bim-Bcl-W: -3

Results for COc1ccc2cc(CN(CCc3ccccc3)Cc3nnnn3CC3CCCO3)c(=O)[nH]c2c1 (stereo not drawn) ?
Bim-Bcl-2: 31; Wee1 degr inh: -2; Bcl-XL Bim block: 42*; Bim-Bcl-B: 21; Bim-Bfl-1: 44*; Bim-Bcl-W: 25

What do the screens show for `COc1ccccc1C(=O)N/C(=C/c1ccccc1)C(=O)Nc1ccc(C(=O)O)cc1`?
Bim-Bcl-2: 2; Wee1 degr inh: 10*; Bcl-XL Bim block: -1; Bim-Bcl-B: 3; Bim-Bfl-1: 4; Bim-Bcl-W: -3

Results for Cc1[nH]n2c(=O)cc(C(C)C)nc2c1-c1ccccc1 ?
Bim-Bcl-2: -4; Wee1 degr inh: -1; Bcl-XL Bim block: -2; Bim-Bcl-B: -5; Bim-Bfl-1: -12; Bim-Bcl-W: 0

What do the screens show for `CCOc1ccc(/C=C2\C(=O)c3ccccc3OC2c2ccccc2)cc1` (stereo not drawn)?
Bim-Bcl-2: -1; Wee1 degr inh: 4; Bcl-XL Bim block: -1; Bim-Bcl-B: -7; Bim-Bfl-1: -7; Bim-Bcl-W: 2

Results for CCCOC(=O)CSc1nnc(-c2cc(OC)c(OC)c(OC)c2)o1 ?
Bim-Bcl-2: 1; Wee1 degr inh: -2; Bcl-XL Bim block: 0; Bim-Bcl-B: -4; Bim-Bfl-1: -4; Bim-Bcl-W: 5

Results for C/C(CCN1CCCCc2nc(C)c(C)cc21)=N\O[C@H](C)c1cn([C@H](CO)Cc2ccccc2)nn1 ?
Bim-Bcl-2: -2; Wee1 degr inh: -3; Bcl-XL Bim block: -4; Bim-Bcl-B: -7; Bim-Bfl-1: -3; Bim-Bcl-W: -4

How did N/C(=N\OC(=O)c1ccco1)c1ccccn1 do in these assays?
Bim-Bcl-2: -4; Wee1 degr inh: 10*; Bcl-XL Bim block: 0; Bim-Bcl-B: -2; Bim-Bfl-1: -3; Bim-Bcl-W: -1

What do the screens show for `CCc1ccc(Nc2ccc(S(=O)(=O)N3CCOCC3)cc2[N+](=O)[O-])cc1`?
Bim-Bcl-2: 0; Wee1 degr inh: 9.7*; Bcl-XL Bim block: 3; Bim-Bcl-B: 5; Bim-Bfl-1: 6; Bim-Bcl-W: 13

Results for O=C(NCCc1ccc(Cl)cc1)Nc1cccc(Cl)c1 ?
Bim-Bcl-2: -6; Wee1 degr inh: 8.9*; Bcl-XL Bim block: -2; Bim-Bcl-B: -10; Bim-Bfl-1: -8; Bim-Bcl-W: 0

Results for Cc1cccc(Oc2nc3ccccn3c(=O)c2/C=C(\C#N)C(=O)NC2CCS(=O)(=O)C2)c1 (stereo not drawn) ?
Bim-Bcl-2: 3; Wee1 degr inh: 10*; Bcl-XL Bim block: -7; Bim-Bcl-B: -7; Bim-Bfl-1: -3; Bim-Bcl-W: -2

What do the screens show for `CCOC(=O)C1CCCN(c2ncnc3c2cnn3-c2cccc(C)c2)C1` (stereo not drawn)?
Bim-Bcl-2: 33; Wee1 degr inh: 0; Bcl-XL Bim block: 46*; Bim-Bcl-B: 26; Bim-Bfl-1: 47*; Bim-Bcl-W: 30

Results for CSc1nnc(-c2cccc(NC(=O)c3ccccc3)c2)n1C ?
Wee1 degr inh: 9.4*

What do the screens show for `CCOc1ccc(NC(=O)c2ccc3nccnc3c2)cc1`?
Bim-Bcl-2: -6; Wee1 degr inh: 0; Bcl-XL Bim block: -3; Bim-Bcl-B: -7; Bim-Bfl-1: -14; Bim-Bcl-W: 0

Results for CCCCCC(=O)C(=O)c1ccc(O)cc1O ?
Wee1 degr inh: 3

Results for CC(C)CC(NC(=O)C1CCCCC1)C(=O)N1CCN(c2ccccn2)CC1 (stereo not drawn) ?
Bim-Bcl-2: 0; Wee1 degr inh: 1; Bcl-XL Bim block: 0; Bim-Bcl-B: -1; Bim-Bfl-1: 0; Bim-Bcl-W: 2

What do the screens show for `O=[N+]([O-])c1cc(/C=N/Nc2nc3ccccc3[nH]2)c(O)cc1O`?
Bim-Bcl-2: -9; Wee1 degr inh: 0; Bcl-XL Bim block: -5; Bim-Bcl-B: -6; Bim-Bfl-1: -14; Bim-Bcl-W: -2

How did CC(C)(C)NC(=O)C1CCC(CNc2c(N3CCCCC3)c(=O)c2=O)CC1 (stereo not drawn) do in these assays?
Wee1 degr inh: 1

What do the screens show for `O=C(NCCc1ccccn1)c1ccc(NS(=O)(=O)c2ccc(F)cc2)cc1`?
Bim-Bcl-2: -3; Wee1 degr inh: 2; Bcl-XL Bim block: -4; Bim-Bcl-B: -2; Bim-Bfl-1: -4; Bim-Bcl-W: -4

Results for O=C(NCCN1CCOCC1)c1ccccc1Oc1ccccc1 ?
Bim-Bcl-2: -8; Wee1 degr inh: -1; Bcl-XL Bim block: 2; Bim-Bcl-B: -2; Bim-Bfl-1: -14; Bim-Bcl-W: 0

What do the screens show for `CC(C)Oc1cccc(-c2cc(C(=O)N3CCN(c4ncccn4)CC3)c3ccccc3n2)c1`?
Bim-Bcl-2: -1; Wee1 degr inh: 9.3*; Bcl-XL Bim block: -1; Bim-Bcl-B: -1; Bim-Bfl-1: -2; Bim-Bcl-W: 2

How did CCOC(=O)C1CCCN(C(=O)c2cc(Nc3ccc(OC)cc3)nc3ccccc23)C1 (stereo not drawn) do in these assays?
Bim-Bcl-2: 1; Wee1 degr inh: 1; Bcl-XL Bim block: 2; Bim-Bcl-B: 0; Bim-Bfl-1: 0; Bim-Bcl-W: 1

How did COc1cccc(OC)c1C(=O)Nc1cc(Cl)ccc1N1CCOCC1 do in these assays?
Bim-Bcl-2: 0; Wee1 degr inh: -2; Bcl-XL Bim block: 0; Bim-Bcl-B: 3; Bim-Bfl-1: 5; Bim-Bcl-W: 2

Results for Cc1ccc(NC(=O)COC(=O)C2=COCCO2)c([N+](=O)[O-])c1 ?
Bim-Bcl-2: -3; Wee1 degr inh: 9.3*; Bcl-XL Bim block: -1; Bim-Bcl-B: -2; Bim-Bfl-1: -5; Bim-Bcl-W: -2

Results for O=C1CSC(=S)N1/N=C/C=C/c1ccccc1 ?
Bim-Bcl-2: 7; Wee1 degr inh: -2; Bcl-XL Bim block: 2; Bim-Bcl-B: -15; Bim-Bfl-1: 4; Bim-Bcl-W: 2
